# PubChem BioAssay AID624417 (National Center for Advancing Translational Sciences (NCATS), 2012)
# Out of some 410,000 compounds screened, about 6,400 (1.6%) were called active. Inconclusive results (about 20%) are left out. Many of the other results were omitted from the sample, so actives are more common in it than they were. Unmarked numbers belong to inactive results. Calls come from the whole dose curve; as a rule, active = well fitted inhibition curve with a large enough effect; inconclusive = small, poorly fitted or top-dose-only effect; inactive = no such curve, though single readings can be large or run the other way.
# Target: Glucagon-like peptide 1 receptor (Homo sapiens) (UniProt P43220)
# Sequence (P43220 whole entry, looked up): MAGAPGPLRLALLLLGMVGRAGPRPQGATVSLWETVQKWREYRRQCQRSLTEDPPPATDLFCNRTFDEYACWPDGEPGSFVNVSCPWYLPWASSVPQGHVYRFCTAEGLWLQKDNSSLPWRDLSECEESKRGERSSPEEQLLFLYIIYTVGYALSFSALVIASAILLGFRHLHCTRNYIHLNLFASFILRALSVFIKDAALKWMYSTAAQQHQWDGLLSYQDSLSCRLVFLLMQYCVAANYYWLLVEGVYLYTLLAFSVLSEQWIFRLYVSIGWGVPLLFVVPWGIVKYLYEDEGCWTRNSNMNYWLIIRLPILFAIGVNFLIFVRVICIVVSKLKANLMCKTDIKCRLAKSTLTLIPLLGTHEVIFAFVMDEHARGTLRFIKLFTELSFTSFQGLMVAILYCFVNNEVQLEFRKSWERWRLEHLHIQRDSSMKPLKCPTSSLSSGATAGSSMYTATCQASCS
# Experiment: qHTS of GLP-1 Receptor Inverse Agonists (Inhibition Mode); note: nearly all actives have a fitted effect of over 55% in size
# Details: HEK293 GLP-1R CRE-luciferase, luminescence, 24 h, GLP-1R form is constitutively active; series mostly up to 38.3 µM; activity change, negative = inhibition: at the top concentration
# Description: The overall goal of this project was to develop a novel assay for discovering small molecule ligands for class B1 G protein-coupled receptors (GPCRs). Very few agonists (or inverse agonists in inhibition mode) with generally weak activity for this entire group of physiologically important receptors are known to date. To establish proof-of-principle that this critical bottleneck can be overcome with a suitable screening approach, our studies focused on the class B1 receptor for glucagon-like peptide-1 (GLP-1R), a potential therapeutic target for diabetes and neurodegenerative disease. The assay was developed using a cell-based functional readout. Toward this goal, stably transfected HEK293 cell clones were established that co-express (i) a cAMP-responsive luciferase reporter gene, and (ii) constitutively active GLP-1R that upon ligand interaction inhibit (inverse agonists) the luciferase activity. In addition, two control cell lines were developed: (i) one that express only the cAMP-responsive reporter gene to enable initial exclusion of GLP-1R independent effects of candidate probes; and (ii) one with the reported gene cloned with another constitutively active orphan receptor GPR119 to enable exclusion of GLP-1R independent inhibitor effects of candidate inverse agonists. To that end, this assay was optimized for 1536-well format and screened against the MLSMR. […] NIH Molecular Libraries Probe Production Network [MLPCN] NIH Chemical Genomics Center [NCGC] Grant: NS064851 PI Name: Martin Beinborn, Tufts Medical Center
# Six ul of cell suspension (200 cells/uL in DMEM + 10% Nu serum + 1% pen-strep) is dispensed in a white solid 1536-well plate. The plates are incubated for 12 hours at 37 deg C at 5% CO2 followed by addition of 23 nL compounds. After 24 hr incubation at 37 deg C and 5% CO2, 3 uL of luciferase assay detection reagent is added. A luminescence read is obtained on the PerkinElmer Viewlux after 12 min incubation at room temperature.
# % is set by controls: 0 for no effect and ±100 for the full control effect; potency is the fitted concentration of half-maximal effect.
Compound,"activity change, negative = inhibition [%]",Potency
COc1cc2c(cc1OC)C(C(C)C)=NC(C)(C)C2,41.3,–
Cc1sc2ncnc(N3CCC(C(=O)Nc4nc5ccc(Cl)cc5s4)CC3)c2c1C,12.3,–
CCOC(=O)C1(CCOc2ccccc2)CCN(Cc2ccc(C#CCCO)cc2)CC1,–,7.94 µM (active)
COc1cc(C2CC(=O)c3cnc(NC(C)=O)nc3C2)cc(OC)c1OC (centres undefined),30.8,–
C[C@H]1CN(c2ccc(Br)cc2)C(=O)[C@@H]1CC(=O)Nc1ccc(Br)cc1,-6.77,–
CCN1CCCC1CNC(=O)c1cc2c(=O)n(C)c3ccccc3c2n1C (centres undefined),2.81,–
CCCC(=O)N1CCC1(C)C(=O)NS(=O)(=O)c1ccc(Cl)cc1 (centres undefined),4.5,–
Cc1ccc(NS(=O)(=O)c2ccc(C)c(NC(=O)COc3ccc4ccccc4c3)c2)c(C)c1,–,5.01 µM (active)
Cc1cccc(C(=O)N2c3nc(-c4ccco4)nn3C3(CCCCC3)[C@@H]3CCCC[C@@H]32)c1,–,11.2 µM (active)
CCC(C)CN1C(=O)CSCC1(C)C(=O)NCc1ccccc1 (centres undefined),2.26,–
COCCNC(=O)c1cc2c(Br)ccc(Br)c2nc1N,3.82,–
O=c1cc(CN2CCN(c3cccc(Cl)c3)CC2)c2cc3c(cc2o1)CCCC3,0,–
C[C@H](NC(=O)OC(C)(C)C)c1nnc(SCC(=O)Nc2ccc(Br)cc2)o1,-1.93,–
CCNC(=O)C1CCCN(C(=O)c2ccc(OC)cc2OC)CC1 (centres undefined),20.1,–
CCCN(CC(=O)Nc1ccccc1C)C(=O)c1cc(=O)[nH]c2ccccc12,0.788,–
O=C(CN1CCN(c2ccccc2)CC1)Nc1ccc(F)cc1,-1.18,–
Cc1ccc(C(C)C)cc1OCC(=O)Nc1ccccc1N1CCCC1,–,2.51 µM (active)
CS(=O)(=O)N(CC(=O)N1CCc2ccccc2C1)c1ccc(Br)cc1,-28.2,–
Nc1nc2cc(Cl)ccc2n1N,-52.9,–
CCC(=O)N1Cc2cc(C(=O)NCc3cccc(F)c3)nc(-c3cccc(C4=CCCC4)c3)c2[C@H]1CCO,16,–
CCCN(CC(=O)Nc1ccccc1C)C(=O)c1ccc2[nH]c3c(c2c1)CC(C)CC3 (centres undefined),–,5.62 µM (active)
COc1ccc(C(=O)ON=C2c3ccccc3-c3ccccc32)cc1OC,21.9,–
CCN(CC)CCNC(=O)c1ccc(NC(=O)c2cc(-c3ccncc3)nc3ccccc23)cc1,–,12.6 µM (active)
Cc1ccc(OCC(O)CN2CCN(CC(O)COc3ccc(C)cc3Cl)CC2)c(Cl)c1 (centres undefined),3.12,–
CCCC(=O)N1CCC1(C)C(=O)NCc1ccc(C(C)C)cc1 (centres undefined),17.7,–

Compound,"activity change, negative = inhibition [%]",Potency
COc1cccc(-c2nc(CS(=O)(=O)CC(=O)N3CCN(c4cc(C)ccc4C)CC3)c(C)o2)c1,–,7.94 µM (active)
Cc1c(C(=O)Nc2ccccn2)oc2ccc(Br)cc12,7.51,–
Cc1cccn2c(=O)c3cc(C(=O)NCCN4CCOCC4)c(=N)n(Cc4cccnc4)c3nc12,–,3.98 µM (active)
COc1ccccc1OCC(O)CN1CCOCC1 (centres undefined),4.18,–
CCOC(=O)C1CCCN(C(=O)c2ccc(N(C)C)cc2)CC1 (centres undefined),18.7,–
O=C(CSc1ccc(-c2ccc(Br)cc2)nn1)NCC1CCCO1 (centres undefined),-7.03,–
COc1ccccc1-c1n[nH]nc1C1=CC(=O)CC(C)(C)C1,-11.7,–
COc1ccccc1C(CNC(=O)c1cccc(NS(=O)(=O)c2ccc(Br)cc2)c1)N(C)C (centres undefined),–,10 µM (active)
Cc1ccc(-n2cc3ccc([N+](=O)[O-])cc3n2)cc1,-54,–
Cc1cc(Cl)ccc1OCCCC(=O)NCc1ccccn1,15.3,–
CNS(=O)(=O)c1cccc(C(=O)NCC2CCCCC2)c1,14,–
CCc1c(N=O)c(-c2ccccc2)n(O)[n+]1[O-],15.7,–
N#C/C(=C(/O)COC(=O)COc1ccc(Cl)cc1)c1nc2ccccc2[nH]1,–,10 µM (active)
CCCCn1nnnc1C(c1cccc(OC)c1OC)N1CCN(C/C=C/c2ccccc2)CC1 (centres undefined),-33.9,–
O=C(NNC(=O)c1ccccc1O)c1ccccc1O,–,5.01 µM (active)
CC(C)(C)OC(=O)N1CCN(C(=O)c2[nH]c(C(F)(F)F)nc2-c2ccccc2)CC1,20.7,–
CCOC(=O)C1(C)CCCN(C(=O)c2ccc(F)c(Cl)c2)C1 (centres undefined),10.9,–
O=[N+]([O-])c1ccc(CN2CC(N3CC=CC3)CS2(=O)=O)cc1 (centres undefined),32.5,–
CCCS(=O)(=O)N1CCC(CCOc2ccccc2)(C(=O)OCC)CC1,-4.3,–
Cc1cccc(C)c1NC(=O)COC(=O)c1c(C)nn(-c2ccccc2)c1C,-11,–
CC(=O)Nc1cc(-c2ccc(N3CCN(C)CC3)cc2)cn2c(-c3cccc(C(=O)N(C)C)c3)cnc12,14.6,–
CC1CCN(Cc2nc(-c3ccc(Cl)cc3)no2)CC1,-29.5,–
O=C(c1ccc(-c2ccccc2)cc1)C1CCCN(C(=O)c2cncs2)C1 (centres undefined),-53,–
CCN1CC(CN(C)Cc2nc(-c3ccc(Cl)cc3)no2)CC1=O (centres undefined),-4.38,–
Cc1cc(Br)cn2c(Cc3ccsc3)c(-c3ccc(C#N)cc3)nc12,-7.25,–

Compound,"activity change, negative = inhibition [%]",Potency
CC1(C(=O)NCc2ccccc2)CN(S(C)(=O)=O)CC(=O)N1CC(F)(F)F (centres undefined),-0.0418,–
O=C1C[C@@H]2c3c(cccc3CN1Cc1ccccc1)C[C@@H](O)[C@H]2O,26.3,–
C=CCOC(=O)C1=C(C)NC(C)=C(C(=O)OCC=C)C1c1cccs1,–,10 µM (active)
OCCNc1nc(Nc2ccc(Cl)c(Cl)c2)nc2ccccc12,–,3.98 µM (active)
N#CC1(Nc2ccc3c4c(cccc24)CC3)CCCCC1,-13.8,–
Cc1ccc(S(=O)(=O)N[C@H](CO)C(C)C)cc1,16.6,–
COc1ccccc1C(CNC(=O)c1ccc(C)c(S(=O)(=O)N2CCCCC2)c1)N(C)C (centres undefined),-12.3,–
CSCc1nnc(NC(=O)c2ccc(S(=O)(=O)N3CCCCC3C)cc2)o1 (centres undefined),-34,–
O=C(OCCOc1ccccc1F)c1cc(S(=O)(=O)N2CCOCC2)ccc1F,1.47,–
COc1cc(NC(=O)c2cc(C3CC3)nc3c2c(C)nn3-c2ccccc2)cc(OC)c1,–,10 µM (active)
O=C(NC1CCCCC1)C1CCCN(S(=O)(=O)c2ccc(Br)s2)C1 (centres undefined),12.5,–
CC(=O)Nc1cccc(/C(C)=N/NC(=O)c2c(-c3ccccc3Cl)noc2C)c1,4.71,–
CC(=O)c1cccc(-c2cnc3c(NC=O)cc(-c4ccc(N5CCN(C)CC5)cc4)cn23)c1,0.896,–
O=C1NC[C@H](Cc2ccc(O)cc2)N(C[C@H]2CCCN2C[C@H](Cc2ccccc2)N2C[C@H](Cc3ccccc3)N(CCc3ccccc3)C(=O)C2=O)C1=O,9.65,–
CCOC1=C2[C@H]([C@H]3C(=O)N(c4ccccc4)C(=O)[C@H]3C1)[C@@H](c1ccccc1)N(S(=O)(=O)c1ccc(C)cc1)[C@H]2c1ccccc1,10.2,–
O=C(Nc1ccc(N2CCOCC2)cc1)c1cccc2c(-c3ccc(F)c(F)c3)coc12,6.21,–
OCCN1CCN(c2nnc(-c3ccccc3)c3ccccc23)CC1,-8.64,–
COc1ccccc1CNC(=O)c1cc(-c2cc(F)ccc2OC)n[nH]1,-19.5,–
CCc1c(C)nc2c(-c3ccccc3)c(C)nn2c1Nc1ccc(NC(C)=O)cc1,–,10 µM (active)
Cc1ccc(NC(=O)c2cccc(S(=O)(=O)N3CCCc4ccccc43)c2)nc1,–,7.94 µM (active)
Cc1cc(Cl)ccc1OCC(=O)N(Cc1ccc(N(C)C)cc1)C1CCS(=O)(=O)C1 (centres undefined),–,inactive
O=c1[nH]cnc2c1c(-c1ccccc1)cn2-c1ccc(F)cc1,-46.3,–
Cc1ccc(C)c(NC(=O)CN(C)C(=O)COc2ccc3ccccc3c2)c1,-2.61,–
C=C1C(=O)OC2C1CCC(C)=CCCC1(C)OC21 (centres undefined),-8.11,–
Cc1ccc(-c2cn3cc([N+](=O)[O-])ccc3n2)cc1,–,4.47 µM (active)

Compound,"activity change, negative = inhibition [%]",Potency
COc1ccc(NC(=O)c2c(C)oc3c2CCCC3)cc1,0,–
O=C(CN1CCN(Cc2ccc(Cl)cc2)C1=O)NCc1ccc(F)cc1,-5.81,–
COc1ccc([C@H]2CC(=O)C[C@@H](CCn3cc(CC4CCCC4)nn3)O2)cc1,21.5,–
COc1ccc(NC(=O)[C@H](NC(=O)[C@@H]2Cc3ccccc3CN2)c2ccccc2)cc1,-22.4,–
CC(=O)Nc1ccc(C=Cc2ccc([N+](=O)[O-])cc2)cc1,9.15,–
CCN1CCN(c2ncc3c(n2)CC(c2ccccc2O)CC3=O)CC1 (centres undefined),–,10 µM (active)
Cc1cc(Br)ccc1NC(=O)CCCOc1cc(=O)n(C)c2ccccc12,7.24,–
O=C(NCCSCc1ccccc1)c1ccc(Cl)c(S(=O)(=O)N2CCOCC2)c1,–,11.2 µM (active)
N#Cc1ccc(-c2ccc3nccn3c2)cc1,13.1,–
COCCN(C(=S)Nc1ccccc1OC)C1CCN(C(C)C)CC1,-16.1,–
CCOc1nc(NCCN2CCOCC2)nc(Nc2ccc(C)cc2)n1,9,–
CC(=O)NCC(=O)N1CCCC(C(=O)c2ccc3c4c(cccc24)CC3)C1 (centres undefined),8.71,–
Cn1ncc([N+](=O)[O-])c1C(=O)Nc1cc(Cl)ccc1Cl,-4.93,–
Cc1ccc(S(=O)(=O)N2C[C@]3(O)C[C@@H]4C(=O)N(c5ccccc5)C(=O)[C@@H]4C[C@]3(OC(=O)NC3CC3)C2)cc1,6.42,–
CC(C)[C@H](NC(=O)c1ccccc1F)C(=O)Nc1cccc(S(=O)(=O)N2CCOCC2)c1,-8.55,–
CC(=O)NC(c1ccccc1)c1nc(-c2ccccc2C)cs1 (centres undefined),19.8,–
O=C(C[C@H]1CC[C@@H](NC(=O)c2ccncc2)[C@@H](CO)O1)NCC1CC1,19.3,–
CC(=O)c1cccc(Nc2ccc3cc(S(=O)(=O)N4CCC(C)CC4)ccc3n2)c1,-17.5,–
COc1ccccc1Cc1c(-c2ccc(Cl)cc2)nc2c3ccccc3ccn12,10.4,–
COc1cccc(N2CCN(CC(=O)Nc3ccnn3C3CCCC3)CC2)c1,-24.6,–
Cc1ccc(-c2nn(-c3ccccc3)cc2/C=C/C(=O)Nc2cccc(S(N)(=O)=O)c2)cc1,–,5.01 µM (active)
CC(=O)Nc1c(-c2ccc(C)cc2)nc2ccc(Cl)cn12,28.1,–
Cc1cc(C)cc(C(=O)NCCN2CCOCC2)c1,4.45,–
O=C(O)c1cccc(N=NN2CCCCCC2)c1,–,3.55 µM (active)
